Hits are enriched below; roughly 19% of the tested compounds scored in any of these assays.
TDP1 cell noCPT: qHTS for Inhibitors of human tyrosyl-DNA phosphodiesterase 1 (TDP1): qHTS in cells in absence of CPT. DT40 Tdp1-/- hTDP1 cells, no CPT, ATP luminescence, 48 h. Potency, µM (series often up to 46.2 µM), without a hit: at the top dose activity change, negative = growth inhibition, most hits filed as inhibitors. actives 15% (n = 420,000). AID 686978, 2013; note: potency is the fitted concentration of half-maximal effect; nearly all actives have a fitted effect of over 55% in size
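Growth kinetics read by CellTiter-Glo luminescence after ≥48 hr at 37 °C. Cells: DT40 Tdp1-/- stably carrying human TDP1, 400 per well, compound exposure in the absence of CPT (DMSO vehicle).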
IL1B secr inh: qHTS for Inhibitors of Inflammasome Signaling: IL-1-beta AlphaLISA Primary Screen | THP-1 LPS/ATP IL-1B secretion, AlphaLISA, 16 h; stronger effect = lower value | activity change, % at 57.5 µM | actives 4.7% (n = 360,000) | AID 743279, 2014; in the data active = activity change below about -50%; inconclusive = mostly about -30% to -49%
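THP-1 cells pretreated 1 hr with compounds (up to 57.5 uM final), then stimulated with LPS (250 ng/mL final) plus ATP (1.25 mM final); secreted IL-1B measured by AlphaLISA after 16 hr, decreased signal indicating inhibition.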
DT40 TDP1 CPT: qHTS for Inhibitors of human tyrosyl-DNA phosphodiesterase 1 (TDP1): qHTS in cells in presence of CPT | chicken DT40 Tdp1-/-;hTDP1 cells + 20 nM CPT, ATP luminescence, 48 h | Potency, µM (highest dose often 46.2 µM), without a hit: top-dose activity change, negative = growth inhibition, usual class: inhibitors | actives 12% (n = 420,000) | AID 686979, 2013; note: potency is the fitted concentration of half-maximal effect; nearly all actives have a fitted effect of over 55% in size
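Cell growth measured by CellTiter-Glo luminescence after a minimum 48 h, 37 C compound exposure with 20 nM CPT in Tdp1-knockout DT40 cells stably expressing hTDP1, seeded 400/well; qHTS titration format.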
HT1080NT lethal: qHTS for induction of synthetic lethality in tumor cells producing 2HG: qHTS for the HT-1080-NT fibrosarcoma cell line; HT-1080-NT fibrosarcoma viability, CellTiter-Glo ATP luminescence, 48 h; Potency, µM (titrated, usually from 46.1 µM), without a hit: top-dose activity, negative = less viability, actives largely listed as cytotoxic; actives 1.6% (n = 360,000); AID 686970, 2013;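 note: NT is the 2HG producing partner of a matched IDH1 knockdown line; potency is the fitted concentration of half-maximal effect; 0% = DMSO-treated cells and -100% = media-only wells without cells; nearly all actives have a fitted effect of over 55% in size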
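Toxicity toward the 2HG-producing NT line was scored as %Activity, normalised to DMSO and no-cell wells, from CellTiter-Glo luminescence after 48 hours' treatment.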
HT1080 IDH1KD tx: qHTS for induction of synthetic lethality in tumor cells producing 2HG: qHTS for the HT-1080-IDH1KD cell line; HT-1080 IDH1 knockdown viability, ATP luminescence, 48 h; Potency, µM (highest dose often 46.1 µM), for the others: at the highest dose activity, negative = toxicity, actives largely listed as cytotoxic; actives 2% (n = 360,000); AID 686971, 2013;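 note: potency is the fitted concentration of half-maximal effect; 0% = DMSO wells and -100% = cell-free medium wells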
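CellTiter-Glo luminescence after 48 h compound exposure at 37 degrees C of IDH1-knockdown HT-1080 cells in 5% FBS RPMI. %Activity scaled between DMSO wells and cell-free media wells, with curves fitted and assigned curve classes.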
Active calls of the source: *; i = inactive; u = inconclusive; x = no result shown. Unless noted, calls come from the whole dose curve; as a rule, active = well fitted curve in the direction sought with a large enough effect; inconclusive = small, poorly fitted or top-dose-only effect, or another doubt; inactive = no such curve, though single readings can be large; an effect the other way counts as inactive or inconclusive. Unless noted, % is set by controls: 0 for no effect and ±100 for the full control effect.

SMILES | TDP1 cell noCPT | IL1B secr inh | DT40 TDP1 CPT | HT1080NT lethal | HT1080 IDH1KD tx
COc1ccc(-c2nn3c(=O)c(C)nnc3s2)cc1 | 11% | 20 | -3% | 3% | 2%
CN1/C(=C\C(=S)NC(=O)c2cccc(Br)c2)C(C)(C)c2ccccc21 | 5.2µM* | -27 | 9.2µM* | -3% | u
O=C(NNC(=O)c1ccco1)c1ccco1 | -8% | -9 | 4% | 0% | 2%
COc1cccc(C(=O)Nc2ccc3c(C)cc(=O)oc3c2)c1 | 2% | u | u | 5% | 2%
O=C(CC1SC(=Nc2ccc(OC(F)F)cc2)N(CCN2CCOCC2)C1=O)Nc1ccc(F)cc1F (stereo not drawn) | u | -63* | u | -13% | -16%
CC12CC3(C)CC(C)(C1)CC(NC(=O)N1CCCC1)(C2)C3 | 13µM* | -13 | u | 0% | 0%
O=C(Nc1cc(S(=O)(=O)N2CCOCC2)ccc1N1CCCC1)c1ccc(F)cc1 | u | -22 | 13µM* | 11% | 9%
CCOC(=O)C1=C(CN(CC)Cc2ccccc2)NC(=O)NC1c1ccc(OC)cc1 (stereo not drawn) | -9% | x | u | x | x
CCCN1CCc2nc(SCC(=O)Nc3ccc(C)c(Cl)c3)[nH]c(=O)c2C1 | 18µM* | -8 | u | -1% | -2%
CC(C)c1onc(C(=O)Nc2cccc(O)c2)c1[N+](=O)[O-] | -6% | -12 | -20% | 16% | 2%
CCOc1ccccc1N1C(=O)CN(Cc2ccc(OC)c(OC)c2)C1=S | u | 0 | u | -3% | -8%
CCCC(C)C(=O)Nc1nc(C)c(-c2csc(Nc3ccc(Cl)cc3)n2)s1 (stereo not drawn) | 26µM* | -3 | u | 0% | -8%
Cn1c(=N)n(CC(=O)c2cccs2)c2ccccc21 | -22% | 6 | u | -6% | 0%
O=C(NCCC1CCCCN1S(=O)(=O)c1cccs1)C(=O)Nc1ccc(F)cc1 (stereo not drawn) | u | -63* | u | -12% | u
O=C(Nc1cccc(C(=O)N2CCCCC2)c1)c1ccccc1 | -2% | -1 | 4% | u | 6%
C=CCSC1=N/C(=C\c2sccc2C)C(=O)S1 | 0% | -21 | 1% | -1% | 5%
CN(C)c1ccc(/C=C2\C(=O)Nc3ccccc32)cc1 | 16µM* | x | 16µM* | x | x
CCOC(=O)c1c(-c2cccs2)csc1NC(=O)c1ccco1 | -11% | 1 | 6% | 17% | 17%
COc1ccccc1NS(=O)(=O)c1ccc2oc(SCc3ccc(F)cc3)nc2c1 | 16µM* | -6 | 16µM* | u | -28%
CC1(C)Oc2ccc3ccc(=O)oc3c2/C(=C/Nc2cccc(O)c2)C1=O | 21µM* | -84* | u | u | u
COc1cccc(NC(=O)Cn2c(-c3nonc3N)nc3ccccc32)c1 | -3% | x | -12% | x | x
CCOC(=O)CNC(=O)CSc1nc(Cc2cccs2)nc2ccccc12 | u | -11 | u | -15% | -2%
Cc1sc2nc(CSC(C)C(=O)N3CCOCC3)[nH]c(=O)c2c1C (stereo not drawn) | 11% | 10 | 22% | 29% | 12%
CCC(C)(C)NC(=O)CN(Cc1ccc(OC)cc1)C(=O)CCC(=O)Nc1nccs1 | -8% | 24 | 7% | 4% | -9%
Cc1ccccc1N=C/C=C1\N(C)c2ccccc2C1(C)C | 8.2µM* | -11 | 18µM* | -5% | -5%
SMILES | TDP1 cell noCPT | IL1B secr inh | DT40 TDP1 CPT | HT1080NT lethal | HT1080 IDH1KD tx
CCN1CCN(c2nc(-c3ccccc3)nc3ccccc23)CC1 | 29µM* | -65* | u | -13% | -14%
COc1ccc(NC(=O)CSCC(=O)Nc2nnc(C)s2)cc1 | -6% | 5 | 5% | 4% | 3%
CCOc1ccc(Nc2nc3ccccc3c3nnc(CC)n23)cc1 | 10µM* | x | 15µM* | x | x
CCCCn1nc2cc(C(=O)NCc3cc(C(F)(F)F)cc(C(F)(F)F)c3)ccc2c1OC | -25% | -10 | 2% | 5% | 4%
COc1ccc(C#Cc2c[nH]c(=O)c3cncnc23)cc1OC | -29% | x | -28% | -13% | -5%
Cc1cccc(NC(=S)Nc2ccccn2)c1 | 8.2µM* | 11 | u | -10% | 1%
O=[N+]([O-])c1ccc(NN=CC2CCCCCC2)c([N+](=O)[O-])c1 | 13µM* | 20 | 15µM* | 15% | 17%
CCO[C@@H]1OC(C(=O)NCc2ccccc2)=C[C@H](c2cn(C(C)=O)c3ccccc23)[C@H]1CCCO | 18µM* | -54* | u | -2% | -6%
CCOc1ccc(N(C)S(=O)(=O)c2cc(-c3cc(C)no3)ccc2C)cc1 | u | -19 | u | -15% | u
CC(=O)c1c(C)[nH]c(C(=O)OCC(=O)N2CC(C)OC(C)C2)c1C (stereo not drawn) | -14% | 25 | -5% | -8% | -2%
CCC(=O)[C@@H](C)[C@@H](OC(C)=O)[C@H](C)C[C@@H](C)[C@H]1OC(=O)C[C@@]2(O)CC=C(C)C(O2)C(C)=CCCC[C@H](O[C@H]2C[C@@H](OC(N)=O)[C@H](OC(C)=O)[C@@H](C)O2)C=C[C@H](C)C[C@H]1C | 2.9µM* | 18 | u | -5% | 1%
CCOC(=O)c1ccccc1NC(=O)c1sc2nc3n(c(=O)c2c1C)CCCCC3 | 0% | x | -10% | x | x
Cc1cccnc1N1C(=O)c2ccc(C(=O)O)cc2C1=O | 2% | 52 | 4% | 9% | 14%
CC(C)(C)NC(=O)NC(=O)C[n+]1ccc(Cc2ccc([N+](=O)[O-])cc2)cc1 | 2.1µM* | u | 4.1µM* | -18% | -23%
NC(=O)C1CCN(C(=O)CCSCc2ccccc2)CC1 | 18% | 18 | 3% | 9% | 13%
Cc1ccc(C)c(N2CC(C(=O)O)CC2=O)c1 (stereo not drawn) | 17% | 16 | 12% | 26% | 29%
Cc1ccc(CS(=O)Cc2ccc(C(=O)N3CCN(c4ccccn4)CC3)o2)cc1 (stereo not drawn) | u | 2 | 21µM* | 0% | 3%
O=C(Cc1ccccc1)NNc1ccc2ccccc2c1 | -30% | 17 | -9% | u | 3.7µM*

From PubChem BioAssay
